LGR2 antag – inhibitors of bursicon-induced Drosophila LGR2 receptor cAMP signaling; HEK293 LGR2, CRE-luciferase, bursicon-stimulated, 4 h; inhibition, % at 9.99 µM; 0.35% of 380,000 active;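 active = drop in luminescence signal, shown as inhibition above about 50% in the replicate tests, limit read from the data, passing the limit was not always enough; inconclusive = probably only some replicates passing the limit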;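 note: agonist challenge used bursicon conditioned medium at about half maximal strength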
EWS-Fli block – inhibitors of EWS/Fli oncoprotein transcriptional activity. A673 NR0B1-luciferase reporter, viability-normalised. AID 651661. inhibition, % at 12.6 µM. 0.67% of 350,000 active;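 active = mean inhibition of at least 50% after viability correction, with every replicate also passing that limit; inconclusive = mean reaches 50% but only one of two replicates passes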;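 note: firefly luciferase signal divided by Alamar Blue viability fluorescence both relative to DMSO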
TROY signal inh – blocks TROY-dependent signaling in reporter cells. inhibition, % at 10 µM. Q293 LMP1-TROYcd NF-kB luciferase reporter, 4 h. AID 1347056. 0.98% of 360,000 active;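 active = compounds whose plate-normalised and pattern-corrected inhibition of the luciferase reporter signal at the single screening dose is 50% or more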
PAX8 inh HTS – lowers PAX8-driven luciferase in RMG-I cells; AID 652154; 1.2% of 360,000 active; RMG-I TPO-luciferase reporter, SteadyGlo, 24 h; inhibition, % at 12.6 µM;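 active = mean replicate inhibition at least 60% with every replicate also reaching 60%; inconclusive = only one of the two criteria is met; inactive = mean below 60% and not all replicates reaching 60%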;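 note: luciferase light reporting Pax8 driven TPO promoter activity; plate controls were median of neutral control wells for no effect and mitoxantrone controls for full effect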
TWEAK Fn14 block – blocks TWEAK-Fn14 interaction in a reporter cell assay; inhibition, % at 10 µM; 2% of 360,000 active; TWEAK-stimulated Fn14 reporter cells, luciferase luminescence, 8 h; AID 1159606; in the data active = inhibition above about 50%
LMP1 NFkB inh – inhibitors of Epstein-Barr LMP1-induced NF-kappaB reporter; LMP1-induced NF-kappaB luciferase reporter cells, luminescence; inhibition, % at 12.5 µM; AID 504558; 0.69% of 350,000 active; in the data active = inhibition above about 41%; inconclusive = no clear call, values can overlap the other calls;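 note: 0% = neutral control wells and 100% = reference inhibitor control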
Starred values were filed as active, the others as inactive; u = inconclusive; x = no result shown. A selection: hits, their analogues and other compounds. The true share with any hit is near 3.1%.

SMILES | LGR2 antag | EWS-Fli block | TROY signal inh | PAX8 inh HTS | TWEAK Fn14 block | LMP1 NFkB inh
CCCCNC(=S)NNC(=O)c1c(Cl)c(C)nn1C | 7 | 71* | -6 | -20 | -25 | -6
O=C(C[C@@H]1CC[C@H]2[C@@H](COC[C@@H](O)CN2C(=O)Nc2ccc(Cl)cc2)O1)NCc1ccncn1 | -2 | -12 | x | -21 | x | x
COc1ccc(S(=O)(=O)N2CCN(CC(=O)Nc3ccc(C)c(F)c3)CC2)cc1 | 5 | x | -3 | x | -7 | 50*
Cc1ccc(S(=O)(=O)Nc2ccc3c(c2)C(=O)N([C@@H](C)CO)C[C@H](C)[C@@H](CN(C)C(=O)Nc2ccc(C(F)(F)F)cc2)OCCCC[C@H](C)O3)cc1 | 10 | 12 | x | 79* | x | x
Cc1nc2cc(-c3cccc(F)c3)nn2c(C)c1CCC(=O)NC(C)CCc1ccco1 (stereo unspecified) | x | x | 9 | x | 67* | 24
COc1cccc(S(=O)(=O)N2CCCCN3[C@H](C2)[C@@H](c2ccc(C#CC(C)C)cc2)[C@@H]3CO)c1 | 5 | 11 | x | 57 | x | x
CC1CC(C)CN(S(=O)(=O)c2ccc(NC(=O)c3ccc(=O)[nH]c3)cc2)C1 (stereo unspecified) | 0 | 64* | 31 | 39 | 10 | -1
CCCCC[C@H](O)/C=C/[C@H]1CCC(=O)[C@@H]1CCCCCCC(=O)N1CCCCC1CO (stereo partly specified) | 23 | 3 | 37 | 70* | 31 | 10
COc1ccc(-c2nn(-c3ccccc3)cc2/C=C2/SC(=S)N(CCC(=O)O)C2=O)cc1 | -21 | 2 | 10 | 2 | -16 | -8
Cc1ccc(C(=O)N(Cc2ccco2)c2c(N)n(Cc3ccccc3)c(=O)[nH]c2=O)cc1 | 3 | -2 | -4 | -4 | 17 | -4
COc1ccc(-n2sc3c(c2=S)-c2cc(OC)ccc2NC3(C)C)cc1 | x | x | 9 | x | 0 | -1
CC(C)CC(=O)Nc1ccc(-c2nc3ccccc3c(=O)o2)cc1 | -6 | x | 3 | -6 | -1 | 2
CNC(=O)C[C@@H]1CC[C@@H]2[C@H](COC[C@@H](O)CN2C(=O)c2ccc3c(c2)OCO3)O1 | 0 | x | x | x | x | x
Cn1nc(C(=O)Nc2ccc(S(=O)(=O)N3CCCCC3)cc2)ccc1=O | x | x | 5 | 6 | 104* | 16
COc1ccc(NC(=O)Nc2ccc3c(c2)C(=O)N([C@@H](C)CO)C[C@@H](C)[C@@H](CN(C)CC2CCCCC2)OCCCC[C@@H](C)O3)cc1 | 0 | 24 | x | 77* | x | x
C[C@H](CO)N1C[C@H](C)[C@H](CN(C)S(=O)(=O)c2ccc(Cl)cc2)OCCCC[C@H](C)Oc2ccc(NC(=O)Nc3ccc(C(F)(F)F)cc3)cc2C1=O | 17 | -20 | x | 78* | x | x
Cc1sc(NC(=O)c2ccco2)nc1-c1ccc2c(c1)CC(C)N2C(=O)C1CC1 (stereo unspecified) | -14 | -16 | 25 | x | 46 | 43*
CCNc1nc(NCC)nc(N(C#N)C(C)C)n1 | -49 | -4 | -7 | 2 | 76* | 5
CN1C[C@@H]2[C@H](c3ccccc31)[C@H](CO)N2Cc1ccccc1Cl | 11 | 7 | x | 109* | x | x
CCOc1ccc(-n2c(C)c(C(=O)O)c3cc(OC)ccc32)cc1 | 9 | 1 | -15 | -5 | 40 | 2
COc1ccc2c3c([nH]c2c1)[C@@H](CO)N(C(=O)NC(C)C)CC31CCN(C(=O)c2cccnc2)CC1 | -6 | -11 | x | x | x | x
COc1cccc(CNC(=O)[C@H]2[C@H](CO)[C@H]3Cn4c(ccc(-c5cccnc5)c4=O)[C@H]3N2C)c1 | 16 | 1 | x | 5 | x | x
C[C@@H]1CN([C@@H](C)CO)C(=O)c2cccc(NC(=O)NC3CCCCC3)c2O[C@H]1CN(C)C(=O)Nc1ccc(F)cc1 | -13 | -10 | x | -4 | x | x
O=C(CCNC(=O)c1ccccc1Cl)Nc1nc(-c2ccc3ccccc3c2)cs1 | 25 | 6 | 34 | 3 | 53* | 22
Cn1cccc1Cc1nnc(SCC(=O)N2CCCc3ccccc32)n1-c1ccc(F)cc1 | 4 | 0 | 0 | 5 | 35 | 4
CC1=CN2C(c3cccc([N+](=O)[O-])c3)=NON(c3ccc(C)cn3)C2C=C1 (stereo unspecified) | 12 | -8 | 60* | -4 | -33 | x
